# Experimental data taken from PubChem BioAssay.
# Active and inactive are the calls of the source.
# System: not listed separately
# Experiment: forskolin-driven CRE-LacZ activity in PC12 – cell-based, CRE-LacZ reporter, forskolin-stimulated, primary screen (AID 1146);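 also: PC12 cells with 6xCRE LacZ reporter stimulated by forskolin 10 µM; beta-galactosidase reporter signal reflecting CREB driven transcription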
# Settings: luminescence, 4.5 h, higher = more signal, called active from +8 up or from −8 down
row,Structure (SMILES),z-score
1,CCOC(=O)[C@H](CC(C)C)NC(=O)CCC1CC(OC(=O)NCc2ccc3c(c2)OCO3)CC2(CCCC(COC(=O)NCCOc3ccccc3)O2)O1 (stereo not given in full),0.179 (inactive)
2,CON=C(C)CCN1CCCCc2nc(C)c(C)cc21,1.13 (inactive)
3,C=CC[C@@H]1C=C[C@H](ON=CC[C@@H]2C=C[C@H](OC(C)=O)[C@@H](COC(C)=O)O2)[C@@H](CO)O1,-0.66 (inactive)
4,C[C@@H]1CC[C@@H](C(=O)O)N[C@H]1c1cccc(N2CCOCC2)c1,-1.29 (inactive)
5,CC(=O)OC[C@H]1O[C@H](CC=NOC[C@@H](O)COCc2ccco2)C=C[C@@H]1OC(C)=O,0.25 (inactive)
6,CC(CCN1CCc2nc(-c3ccccc3)c(-c3ccccc3)cc2C1)=NO[C@H](C)c1cn([C@H](CO)Cc2ccccc2)nn1,1.11 (inactive)
7,CCOC(=O)CCN1C(=O)[C@H]2[C@H]3[C@H](O)[C@H](O)CC(=NNC(=O)OCc4ccc(OC)cc4)[C@H]3CC[C@H]2C1=O,-0.139 (inactive)
8,CC(=O)OC[C@H]1O[C@@H](ON=C(C)CCC(=O)OC[C@H]2O[C@H](C#Cc3ccccc3)C=C[C@@H]2Oc2ccc(C)cc2)[C@H](OC(C)=O)[C@@H](OC(C)=O)[C@@H]1OC(C)=O,0.725 (inactive)
9,O=C1CCCC=C1C(O)c1ccc([N+](=O)[O-])cc1 (stereo not given),0.126 (inactive)

# Target: Streptavidin (Streptomyces avidinii) (UniProt P22629)
# Sequence (P22629 whole entry, looked up): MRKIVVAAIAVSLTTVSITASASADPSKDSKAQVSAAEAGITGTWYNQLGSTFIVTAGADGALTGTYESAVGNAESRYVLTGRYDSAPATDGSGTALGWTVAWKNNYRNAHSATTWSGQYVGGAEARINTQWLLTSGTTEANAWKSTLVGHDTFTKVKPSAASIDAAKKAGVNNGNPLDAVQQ
# Experiment: compounds binding control protein streptavidin – biophysical, small-molecule microarray, 635/667 nm fluorescence, artefact control for SMM compound annotation, primary screen (AID 1147);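 also: signal reflects streptavidin binding to arrayed compounds as a control protein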
# Settings: higher = more signal
row,Structure (SMILES),composite z-score
1,CCOC(=O)[C@H](Cc1ccccc1)NC(=O)CCC1CC(OC(=O)NCc2ccc3c(c2)OCO3)CC2(CCCC(COC(=O)NCCOC)O2)O1 (stereo not given in full),0.91
2,CCOC(=O)[C@H](Cc1ccccc1)NC(=O)CCC1CC(OC(=O)NCc2ccc3c(c2)OCO3)CC2(CCCC(COC(=O)NCCCN3CCCC3=O)O2)O1 (stereo not given in full),0.669
3,COC(=O)[C@H](C)NC(=O)CCC1CC(OC(=O)NCCc2ccc(F)cc2)CC2(CCCC(COC(=O)NCCOc3ccccc3)O2)O1 (stereo not given in full),0.56
4,O=C1CCCC=C1C(O)C1CCCCC1 (stereo not given),-0.234
5,CCOC(=O)NN=C1C[C@@H](O)[C@@H](O)[C@@H]2[C@@H]3C(=O)N(c4ccc(F)cc4F)C(=O)[C@@H]3CC[C@H]12,-0.0442
6,CC(=O)OC[C@H]1O[C@H](CC=NO[C@@H](C)c2cc(-c3c(C)cc(C)cc3C)no2)C=C[C@@H]1OC(C)=O,0.897
7,CCOC(=O)CCN1C(=O)[C@H]2[C@H]3[C@H](O)[C@H](O)CC(=NO[C@@H]4O[C@H](CO)[C@@H](O)[C@H](O)[C@H]4O)[C@H]3CC[C@H]2C1=O,-0.0432
8,CCOC(=O)[C@H](CC(C)C)NC(=O)CCC1CC(OC(=O)NCCc2ccc(F)cc2)CC2(CCCC(COC(=O)NCc3cccc(C(F)(F)F)c3)O2)O1 (stereo not given in full),0.0808
9,C[C@H]1CC[C@@H](C(=O)O)N[C@@H]1c1cccc(N2CCCC2=O)c1,-0.0712
10,CC(=O)OC[C@H]1O[C@@H](ON=C2[C@H]3CCn4c(=O)n(-c5ccccc5)c(=O)n4[C@H]3[C@H](O)[C@@H]3O[C@H]23)[C@H](OC(C)=O)[C@@H](OC(C)=O)[C@@H]1OC(C)=O,0.324
11,CCOC(=O)[C@H](CC(C)C)NC(=O)CCC1CC(OC(=O)NCCc2ccc(F)cc2)CC2(CCCC(COC(=O)NCCCN3CCCC3=O)O2)O1 (stereo not given in full),0.484
12,CC(CCC(=O)OC[C@H]1O[C@H](C#Cc2ccccc2)C=C[C@@H]1Oc1ccc(C)cc1)=NOC[C@@H](C)[C@H](OCc1ccccc1)C(C)C,-0.783
13,CCOC(=O)[C@H](Cc1ccccc1)NC(=O)CCC1CC(OC(=O)NCc2cccc3ccccc23)CC2(CCCC(COC(=O)NCCc3ccccc3OC)O2)O1 (stereo not given in full),0.486
14,COC(=O)[C@H](C)NC(=O)CCC1CC(OC(=O)NCCc2ccc(F)cc2)CC2(CCCC(COC(=O)NCCc3ccccc3OC)O2)O1 (stereo not given in full),0.553
15,CCOC(=O)NN=C1C[C@@H](O)[C@@H](O)[C@@H]2[C@@H]3C(=O)N(C[C@@H]4CCCO4)C(=O)[C@@H]3CC[C@H]12,-0.319
16,CON=C1c2cc(OC)ccc2O[C@H](c2cccc(OC)c2)[C@H]1O,0.431
17,COC(=O)[C@H](C)NC(=O)CCC1CC(OC(=O)NCc2ccc3c(c2)OCO3)CC2(CCCC(COC(=O)NCCC(C)C)O2)O1 (stereo not given in full),0.232
18,C[C@H]1C=CCC(=O)OC[C@H](C)C(=O)N2CCC[C@H]2C(=O)OC1,-0.176

row,Structure (SMILES),composite z-score
1,CCCNC(=O)OC[C@H]1O[C@H](CCON=C2C[C@@H](O)[C@@H](O)[C@@H]3[C@@H]4C(=O)N(CC)C(=O)[C@@H]4CC[C@@H]23)C=C[C@@H]1Oc1ccc(OC)cc1,0.842
2,COC(=O)[C@@H]1CC[C@H](C)[C@@H](c2ccc(C)cc2)N1C(=O)c1ccc(C=NO[C@@H](C)c2cc(-c3c(C)cc(C)cc3C)no2)cc1,0.152
3,CC(C)(C)N1C(=O)[C@H]2[C@H]3[C@H](O)[C@H](O)CC(=NNC(=O)OCc4ccccc4)[C@H]3CC[C@H]2C1=O,-0.107
4,CO[C@@H]1COC(=O)CC=C[C@H](C)[C@H](OC)COC(=O)[C@@H]2CCCN2C(=O)CC=C[C@H]1C,-0.0406
5,Cc1cc2c(nc1C)CCCCN2CC(O)CN1CCCc2nc(-c3ccc(Br)cc3)ccc21 (stereo not given),0.639
6,COc1ccc(O[C@H]2C=C[C@@H](C#Cc3ccccc3)O[C@@H]2CO)cc1,0.966
7,C#CCCCON=C1C[C@@H](O)[C@@H](O)[C@@H]2[C@@H]3C(=O)N(C[C@@H]4CCCO4)C(=O)[C@@H]3CC[C@H]12,0.66
8,O=C1[C@H]2[C@H]3[C@H](O)[C@H](O)CC(=NO[C@@H]4O[C@H](CO)[C@@H](O)[C@H](O)[C@H]4O)[C@@H]3CC[C@H]2C(=O)N1c1cccc(Oc2ccccc2)c1,0.532
9,CC#CCOCCC=C1c2ccccc2[C@@H](OC)[C@@H]1C,-0.534
10,CCOC(=O)[C@H](CC(C)C)NC(=O)CCC1CC(OC(=O)NCc2ccc3c(c2)OCO3)CC2(CCCC(COC(=O)NCCOc3ccccc3)O2)O1 (stereo not given in full),0.282
11,CON=C(C)CCN1CCCCc2nc(C)c(C)cc21,-0.0284
12,C=CC[C@@H]1C=C[C@H](ON=CC[C@@H]2C=C[C@H](OC(C)=O)[C@@H](COC(C)=O)O2)[C@@H](CO)O1,1.54
13,C[C@@H]1CC[C@@H](C(=O)O)N[C@H]1c1cccc(N2CCOCC2)c1,0.032
14,CC(=O)OC[C@H]1O[C@H](CC=NOC[C@@H](O)COCc2ccco2)C=C[C@@H]1OC(C)=O,-0.436
15,CC(CCN1CCc2nc(-c3ccccc3)c(-c3ccccc3)cc2C1)=NO[C@H](C)c1cn([C@H](CO)Cc2ccccc2)nn1,0.545
16,CCOC(=O)CCN1C(=O)[C@H]2[C@H]3[C@H](O)[C@H](O)CC(=NNC(=O)OCc4ccc(OC)cc4)[C@H]3CC[C@H]2C1=O,-0.0807
17,CC(=O)OC[C@H]1O[C@@H](ON=C(C)CCC(=O)OC[C@H]2O[C@H](C#Cc3ccccc3)C=C[C@@H]2Oc2ccc(C)cc2)[C@H](OC(C)=O)[C@@H](OC(C)=O)[C@@H]1OC(C)=O,0.29
18,O=C1CCCC=C1C(O)c1ccc([N+](=O)[O-])cc1 (stereo not given),0.0753
